# Screening data: PubChem BioAssay, National Center for Advancing Translational Sciences (NCATS)
# In the library only some 0.4% were active in any assay of this set; here they are far more common.
# FMDV antiviral = Primary qHTS Assay for Foot and Mouth Disease Virus Antivirals against NCGC Sytravon and CBC Compound Libraries: Firefly Luciferase Signal; FMDV antiviral cell assay, firefly luciferase signal; actives 0.23% (n = 120,000); Potency, µM (titrated, usually from 57.5 µM), without a hit: at the highest dose activity change, negative = inhibition, most hits filed as inhibitors; AID 1745856, 2022; also: nearly all actives have a fitted effect of over 60% in size
# FMDV RLuc = Primary qHTS Assay for Foot and Mouth Disease Virus Antivirals against NCGC Sytravon and CBC Compound Libraries: Renilla Luciferase Signal; FMDV replicon cells, Renilla luciferase signal; Potency, µM (titrated, usually from 57.5 µM), for inactives: top-dose activity change, negative = inhibition, hits mostly inhibitors; actives 0.32% (n = 120,000); also: nearly all actives have a fitted effect of over 55% in size
# Active calls of the source: *; ? = inconclusive; [ ] = another dose, or the depositor's remark. Calls follow the shape of the full dose curve. % is scaled to controls: 0 for no effect and ±100 for the full control effect; potency is read from the fitted curve at half-maximal effect.
SMILES,FMDV antiviral,FMDV RLuc
Cc1ccc(Cl)cc1N1CCN(C(=O)C2CCN(c3nnc(-n4c(C)ccc4C)s3)CC2)CC1,10µM*,?
COc1ccc(Cn2c(CCC(=O)Nc3ccc(C)cc3C)nc3cccnc32)cc1,-11%,-3%
CCc1ccc(-c2nc(CSCC(=O)NCCCOC)c(C)o2)cc1,25µM*,-23%
CCCCCCCCCNc1c2c(nc3ccccc13)CC(C)(C)CC2=O,12%,19%
Cc1cc(C)cc(-n2ccnc2SCC(=O)Nc2cccc3ccccc23)c1,2%,13%
Fc1ccc(-c2ccc(CNCC3CCNCC3)o2)cc1,-27%,-28%
O=C(C1CCC(CNS(=O)(=O)c2ccc(Br)s2)CC1)N1CCN(c2ccccc2Cl)CC1 (centres undefined),-6%,-1%
CCOCCCNC(=O)CSCc1nc(-c2ccc(C)cc2)oc1C,9%,9%
Cc1cccc(C)c1-n1nnnc1SCc1nc2ccccc2o1,?,0%
CC(C)c1ccc(C(=O)Cn2cnc3c2c(=O)n(C)c(=O)n3C)c(C(C)C)c1,10µM*,10µM*
COC(=O)c1ccc(COc2ccc3c(=O)c(-c4ccccc4OC)c(C)oc3c2)cc1,1µM*,-35%
O=C(Oc1ccc(F)cc1)c1ccc(-c2nc3ccccc3s2)s1,10µM*,8%
CC(C)NC(=O)c1cccc2c1CCCN2Cc1nc(-c2cccc(Cl)c2)no1,?,25µM*
CCc1nn2c(=O)cc(CNc3ccc4c(c3)OCCCO4)nc2s1,4.5µM*,3%
CNS(=O)(=O)c1ccc(NC(=O)c2cc3ccccc3oc2=O)cc1,0%,20%
CCC[N+]1(CC#CCC(c2ccccc2)c2ccccc2)CCCCC1,?,4µM*
COc1ccc(NC(C)c2nnc(-c3cccs3)o2)c(OC)c1 (centres undefined),35%,-10%
COc1cccc(/C=C(/C#N)C(=O)c2ccccc2)c1OC(F)F,3%,17%
CCc1nc2ccccc2c(C(=O)OCC(=O)NC(N)=O)c1C,19%,8%
CCn1cnc2c1c(=O)n(CC(=O)N(C)Cc1cccs1)c(=O)n2Cc1ccccc1,8%,7%
CCCc1cc(=O)[nH]c(SC(C)C(=O)NC(=O)NC2CCCCC2)n1 (centres undefined),10µM*,?
C[C@@H]1O[C@@H](O[C@H]2C[C@@H](O)[C@]3(CO)[C@H]4[C@H](O)C[C@]5(C)[C@@H](C6=CC(=O)OC6)CC[C@]5(O)[C@@H]4CC[C@]3(O)C2)[C@H](O)[C@H](O)[C@H]1O,-69%[11.5 µM],-76%
O=C(O)CNS(=O)(=O)c1cccc(C(=O)/C=C/c2ccccc2Cl)c1,0%,-3%
Cc1c(C)c2ccc(OCC(=O)NCCc3ccc(S(N)(=O)=O)cc3)cc2oc1=O,3%,0%
COc1ccc(CCNc2nccn(-c3ccc(C)c(C)c3)c2=O)cc1OC,?,7.9µM*
SMILES,FMDV antiviral,FMDV RLuc
Clc1ccc(-c2ccc(CNCC3CCNCC3)o2)c(Cl)c1,?,28µM*
CCOC(=O)N1CCc2c(sc(NCc3ccc(OC)c(OC)c3OC)c2C(=O)Nc2ccc(OC)cc2OC)C1,-26%,9%
COC1C(O)CC(OC2C(O)CC(OC3C(O)CC(OC4CCC5(C)C(CCC6[C@@H]5CC(O)C5(C)C(C7=CC(=O)OC7)CCC65O)C4)OC3C)OC2C)OC1C (some centres undefined),?,0.5µM*
CC(=O)c1c(C)[nH]c(C(=O)C(C)N(C)Cc2cccc(F)c2)c1C (centres undefined),?,4µM*
Cc1nn(CC(=O)NCCO)c(=O)c2ccccc12,3%,-1%
Cc1nn(-c2nc3c(c(=O)n(CC(N)=O)c(=O)n3C)n2Cc2ccccc2)c(C)c1C,-4%,12%
C=CCSc1nnc(NC(=O)c2cc(=O)c3cc(C)c(C)cc3o2)s1,-12%,-10%
